Records with an inconclusive call do not appear. Active and inactive are the calls of the source. The call rests on the fitted dose curve; in most records, active means well fitted curve in the direction sought with a large enough effect; inconclusive means small, poorly fitted or top-dose-only effect, or another doubt; inactive means no such curve, though single readings can be large; an effect the other way counts as inactive or inconclusive.

The text below walks through data of PubChem BioAssay (NCATS).

Experiment [1] in a line: qHTS of pediatric cancer cell lines to identify multiple opportunities for drug repurposing: Primary screen for control Hh wild type fibroblast cells (AID 1347106). Further: nearly all actives have a fitted effect of over 55% in size. Further: potency means the concentration at half of the fitted maximal effect. In outline:
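Cells (500-1,000/well) in growth media were settled 5 h at 37 degrees C, then given compounds for 48 h. Viability was read as CellTiter-Glo luminescence. Primary runs used MIPE at 11 points (0.78 nM-46 µM) and NPC at 8 points (0.59 nM-46 µM); follow-ups used 11 points.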
In general terms: In qHTS, concentration-response curves come from the screen itself.

Experiment [2] is described as follows: qHTS of pediatric cancer cell lines to identify multiple opportunities for drug repurposing: Primary screen for Rh30 cells (AID 1347107). Further: nearly all actives have a fitted effect of over 75% in size. Further: potency means the concentration at half of the fitted maximal effect. The method, boiled down: (§1)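 Viability after 48 h compound treatment at 37C, 500-1,000 cells/well, read as ATP luminescence with CellTiter-Glo. Primary screens used 11-point (MIPE, 0.78 nM-46 µM) or 8-point (NPC, 0.59 nM-46 µM) final concentrations; follow-up screens used 11-point dilutions.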

A short description of experiment [3]: qHTS of pediatric cancer cell lines to identify multiple opportunities for drug repurposing: Primary screen for Rh41 cells (AID 1347108). Further: nearly all actives have a fitted effect of over 70% in size. Further: potency means the concentration at half of the fitted maximal effect. The method, boiled down: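 ATP-based luminescence (CellTiter-Glo) quantifies viability after a 48-hour exposure. Compounds are dosed across 8 or 11 final concentrations; DMSO and 2.3 µM bortezomib serve as controls.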
Experiment [4] is described as follows: qHTS of pediatric cancer cell lines to identify multiple opportunities for drug repurposing: Confirmatory screen for NB1643 cells (AID 1347109). Further: nearly all actives have a fitted effect of over 45% in size. Further: potency means the concentration at half of the fitted maximal effect. In outline:
as §1

A short description of experiment [5]: qHTS of pediatric cancer cell lines to identify multiple opportunities for drug repurposing: Confirmatory screen for A673 cells (AID 1347110). Further: nearly all actives have a fitted effect of over 65% in size. Further: potency means the concentration at half of the fitted maximal effect. In outline: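 Cells plated at 500-1,000/well were treated five hours later with multi-point dilutions up to 46 µM final. After two days, CellTiter-Glo was added and luminescence read.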
Experiment [6] in a line: qHTS of pediatric cancer cell lines to identify multiple opportunities for drug repurposing: Confirmatory screen for BT-12 cells (AID 1347112). Further: nearly all actives have a fitted effect of over 55% in size. Further: potency means the concentration at half of the fitted maximal effect. The method, boiled down: as §1
Experiment [7] is described as follows: qHTS of pediatric cancer cell lines to identify multiple opportunities for drug repurposing: Confirmatory screen for LAN-5 cells (AID 1347113). Further: nearly all actives have a fitted effect of over 65% in size. Further: potency means the concentration at half of the fitted maximal effect. In outline: as §1
Experiment [8] can be described thus: qHTS of pediatric cancer cell lines to identify multiple opportunities for drug repurposing: Confirmatory screen for DAOY cells (AID 1347114). Further: nearly all actives have a fitted effect of over 65% in size. Further: potency means the concentration at half of the fitted maximal effect. In outline:
(§2)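 Viability measured as metabolically active cells via CellTiter-Glo luminescence following 48 hours of compound exposure, 11-point dilutions in confirmatory testing. 500-1,000 cells/well plated 5 hours before dosing; controls were DMSO and 2.3 µM bortezomib.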

Experiment [9] can be described thus: qHTS of pediatric cancer cell lines to identify multiple opportunities for drug repurposing: Confirmatory screen for SJ-GBM2 cells (AID 1347116). Further: nearly all actives have a fitted effect of over 60% in size. Further: potency means the concentration at half of the fitted maximal effect. The method, boiled down: as §2
A short description of experiment [10]: qHTS of pediatric cancer cell lines to identify multiple opportunities for drug repurposing: Confirmatory screen for BT-37 cells (AID 1347117). Further: nearly all actives have a fitted effect of over 55% in size. Further: potency means the concentration at half of the fitted maximal effect. In outline: as §1
Experiment [11] in a line: qHTS of pediatric cancer cell lines to identify multiple opportunities for drug repurposing: Confirmatory screen for U-2 OS cells (AID 1347122). Further: nearly all actives have a fitted effect of over 65% in size. Further: potency means the concentration at half of the fitted maximal effect. In outline:
as §1

A short description of experiment [12]: qHTS of pediatric cancer cell lines to identify multiple opportunities for drug repurposing: Confirmatory screen for Rh41 cells (AID 1347123).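 Further: 48 h compound exposure; nearly all actives have a fitted effect of over 60% in size.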 Further: potency means the concentration at half of the fitted maximal effect. In outline:
as §1

The nature of experiment [13]: qHTS of pediatric cancer cell lines to identify multiple opportunities for drug repurposing: Confirmatory screen for RD cells (AID 1347124). Further: potency means the concentration at half of the fitted maximal effect. In outline:
as §1

A short description of experiment [14]: qHTS of pediatric cancer cell lines to identify multiple opportunities for drug repurposing: Confirmatory screen for Rh18 cells (AID 1347125). Further: nearly all actives have a fitted effect of over 55% in size. Further: potency means the concentration at half of the fitted maximal effect. In outline: as §1
Experiment [15] in a line: qHTS of pediatric cancer cell lines to identify multiple opportunities for drug repurposing: Confirmatory screen for Rh30 cells (AID 1347126). Further: nearly all actives have a fitted effect of over 55% in size. Further: potency means the concentration at half of the fitted maximal effect. In outline:
as §1

Experiment [16] is described as follows: qHTS of pediatric cancer cell lines to identify multiple opportunities for drug repurposing: Confirmatory screen for SK-N-MC cells (AID 1347111).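 Further: cells exposed to compound for 48 h before the readout; nearly all actives have a fitted effect of over 70% in size.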 Further: potency means the concentration at half of the fitted maximal effect. The method, boiled down:
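SK-N-MC cells at 500-1,000 cells/well in growth media were pre-incubated 5 h, then exposed to compounds at 11-point dilutions for 48 h at 37 degrees C, 5% CO2. Viability was read as CellTiter-Glo luminescence.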

A short description of experiment [17]: qHTS of pediatric cancer cell lines to identify multiple opportunities for drug repurposing: Confirmatory screen for NB-EBc1 cells (AID 1347115). Further: nearly all actives have a fitted effect of over 45% in size. Further: potency means the concentration at half of the fitted maximal effect. In outline: as §1
The nature of experiment [18]: qHTS of pediatric cancer cell lines to identify multiple opportunities for drug repurposing: Confirmatory screen for TC32 cells (AID 1347118). The method, boiled down:
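TC32 cells, 500-1,000/well in growth medium, compound-treated 48 h at 37 °C; viability from CellTiter-Glo luminescence. Primary screen: MIPE 11-point (0.78 nM–46 µM final), NPC 8-point (0.59 nM–46 µM final); confirmatory at 11-point dilutions.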

Experiment [19] in a line: qHTS of pediatric cancer cell lines to identify multiple opportunities for drug repurposing: Confirmatory screen for Saos-2 cells (AID 1347127). Further: nearly all actives have a fitted effect of over 60% in size. Further: potency means the concentration at half of the fitted maximal effect. In outline: as §1
A short description of experiment [20]: qHTS of pediatric cancer cell lines to identify multiple opportunities for drug repurposing: Confirmatory screen for control Hh wild type fibroblast cells (AID 1347121). Further: nearly all actives have a fitted effect of over 70% in size. In outline:
as §1

Take `CCOc1ccc(NC(C)=O)cc1`: the Potency entry in experiment [1], in experiment [2] and in experiment [3] was “inactive” throughout.

Take `Cc1ccccc1OCC(O)CO` (stereo not given): the Potency result in [1], in experiment [2] and in [3] was “inactive” in each case.

`CC1(C)OC[C@@H]2O[C@@]3(C(=O)O)OC(C)(C)O[C@H]3[C@@H]2O1`: the Potency result in [1], in [2] and in experiment [3] was “inactive” each time.

Turning to `Cc1cn([C@H]2C[C@H](F)[C@@H](CO)O2)c(=O)[nH]c1=O`, the Potency result in experiment [1], in experiment [2] and in [3] was “inactive” in each case.

Take `N/C(=N\N=C\c1ccc(Cl)cc1)N/N=C/c1ccc(Cl)cc1`: the Potency entry in experiment [1], in experiment [2] and in experiment [3] was “inactive” throughout.

As to `Cc1cc(NS(=O)(=O)c2ccc(N)cc2)nc(C)n1`, the Potency result in experiment [1], in [2] and in experiment [3] was “inactive” throughout.

Regarding `CC(C)NCC(O)c1ccc2ccccc2c1` (stereo not given), the Potency entry in [1], in experiment [2] and in experiment [3] was “inactive” each time.

On to `Nc1ccc(S(=O)(=O)Nc2cnc3ccccc3n2)cc1`, for which the Potency result in [1], in experiment [2] and in experiment [3] was “inactive” each time.

Turning to `NC(=O)C1(N2CCCCC2)CCN(CCCC(=O)c2ccc(F)cc2)CC1`, the Potency entry in [1], in [2] and in experiment [3] was “inactive” each time.

For the molecule `COc1cc(C(=O)N2CCCCCCC2)cc(OC)c1OC`, the Potency entry in [1], in experiment [2] and in experiment [3] was “inactive” throughout.

For the molecule `CC(=O)OC[C@H]1O[C@@H](n2ncc(=O)[nH]c2=O)[C@H](OC(C)=O)[C@@H]1OC(C)=O`, the Potency entry in [1], in experiment [2] and in experiment [3] was “inactive” each time.

As to `COc1ccc(S(=O)(=O)N2c3ccc(Cl)cc3[C@@](O)(c3ccccc3Cl)[C@H]2C(=O)N2CCC[C@@H]2C(N)=O)cc1OC`, the Potency entry in [1], in [2] and in experiment [3] was “inactive” each time.

For `O=C(O)C(Cc1cc(I)c(O)c(I)c1)c1ccccc1` (stereo not given), the Potency result in experiment [1], in experiment [2] and in experiment [3] was “inactive” throughout.

Consider `OC1C(O)C(O)C(O)C(O)C1O` (stereo not given), for which the Potency result in [1], in [2] and in experiment [3] was “inactive” each time.

Take `CCC(Cc1c(I)cc(I)c(N)c1I)C(=O)O` (stereo not given): the Potency result in experiment [1], in [2] and in [3] was “inactive” throughout.

For `CCCCCCCCOc1ccc(C(=O)c2ccccc2)c(O)c1`, the Potency entry in experiment [1], in experiment [2] and in [3] was “inactive” throughout.

For the molecule `NC(=O)n1c(O)c(C(=O)c2cccs2)c2cc(Cl)ccc21`, the Potency entry in experiment [1], in [2] and in [3] was “inactive” in each case.

In the case of `CC(=O)N[C@@H](CCC(=O)O)C(=O)O`, the Potency entry in [1], in experiment [2] and in experiment [3] was “inactive” throughout.

As for `N#CCC(=O)NN`, the Potency result in experiment [1], in [2] and in experiment [3] was “inactive” in each case.

For `NC(N)=NN=C(/C=C/c1ccc([N+](=O)[O-])o1)/C=C/c1ccc([N+](=O)[O-])o1`, the Potency in experiment [1] was 21100 nM (active); in experiment [2], 3350 nM (active); in experiment [3], 1190 nM (active); in experiment [4], 1170 nM (active); in experiment [5] it was 2610 nM (active); in [6], 9270 nM (active). For the same molecule, the Potency was 1170 nM (active) in experiment [7]; 3290 nM (active) in experiment [8]; 2930 nM (active) in experiment [9]; 1470 nM (active) in experiment [10]; 1650 nM (active) in experiment [12]; 4140 nM (active) in experiment [13]. In addition, the Potency in [14] is 4650 nM (active); in experiment [15], 2080 nM (active). For the same molecule, in experiment [11], the Potency entry was “inactive”.

For `C[C@H]1O[C@@H](O[C@H]2CC[C@@]3(C)[C@H](CC[C@@H]4[C@@H]3C[C@@H](O)[C@]3(C)[C@@H](C5=CC(=O)OC5)CC[C@]43O)C2)C[C@H](O)[C@@H]1O[C@H]1C[C@H](O)[C@H](O[C@H]2C[C@H](O)[C@H](O[C@@H]3O[C@H](CO)[C@@H](O)[C@H](O)[C@H]3O)[C@@H](C)O2)[C@@H](C)O1`, the Potency in [1] was 75 nM (active); in [4] it was 414 nM (active); in experiment [5], 737 nM (active); in [16], 414 nM (active); in experiment [6] it was 293 nM (active); in experiment [7] it was 414 nM (active). The Potency in experiment [8] is 117 nM (active); in experiment [17], 369 nM (active); in [9], 465 nM (active); in experiment [10], 185 nM (active); in experiment [18] it was 233 nM (active); in [11], 293 nM (active). Besides, the Potency was 147 nM (active) in experiment [12], 414 nM (active) in [15] and 928 nM (active) in [19]. The Potency entry in experiment [2] was “inactive”.

Turning to `CCN(CC)CCOC(=O)C1(c2ccccc2)CCCC1`, the Potency entry in [1], in experiment [2] and in [3] was “inactive” in each case.

Consider `Cc1cccc(C)c1NC(=O)c1ccccc1C(=O)O`, for which the Potency entry in experiment [1] and in experiment [3] was “inactive” each time.

`CC[C@H](c1ccc(O)cc1)[C@@H](CC)c1ccc(O)cc1`: the Potency entry in experiment [1] and in experiment [3] was “inactive” throughout.

Regarding `CC1CCc2c(N3CCC(O)CC3)c(F)cc3c(=O)c(C(=O)O)cn1c23` (stereo not given), the Potency entry in experiment [1], in [2], in experiment [3], in experiment [7], in experiment [17] and in experiment [20] was “inactive” throughout. The Potency entry in [11], in experiment [13] and in experiment [15] was “inactive” in each case. Moreover, the Potency in experiment [12] was 18500 nM (active).

With `CC(C)(C)NC[C@H](O)COc1nsnc1N1CCOCC1`, the Potency result in [1], in [2] and in [3] was “inactive” in each case.

As to `COc1cc(C(=S)N2CCOCC2)ccc1O`, the Potency result in experiment [1], in experiment [2] and in experiment [3] was “inactive” each time.

On to `Nc1ccc(S(=O)(=O)NCc2ccccc2)cc1`, for which the Potency entry in experiment [1], in experiment [2] and in experiment [3] was “inactive” throughout.

Consider `CC(=O)NC(=O)c1ccccc1O`, for which the Potency result in experiment [1], in [2] and in experiment [3] was “inactive” each time.

For the molecule `COc1ccc(C(=O)c2ccccc2)c(O)c1`, the Potency entry in experiment [1], in experiment [2], in experiment [3], in experiment [4], in experiment [5] and in experiment [16] was “inactive” throughout. The Potency result in [6], in experiment [7], in experiment [8], in experiment [17], in [9] and in experiment [10] was “inactive” in each case. In addition, the Potency result in experiment [20], in experiment [12], in [13], in [14], in [15] and in experiment [19] was “inactive” in each case.
